Data taken from PubChem BioAssay (EPA / NIEHS).
Records with an inconclusive call do not appear. The source made the active and inactive calls. The calls were made as follows, unless noted: active = hit-call score of the fitted dose curve at least 0.9, where 1 is the maximum; inactive = score below 0.9.

Assays:
[1] = ACEA_ER_80hr: ACEA Biosciences xCELLigence Real-Time Cell Analysis on Estrogen Receptor Agonism for Proliferation (AID 2282667; active = hit-call score of the fitted dose curve at least 0.9, where 1 is the maximum); details: T47D proliferation, impedance (xCELLigence), 80 h
Summary of the method: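 Real-time electrical impedance tracked growth of the human breast line T47D, with the 80 h post-dosing value used. Dosing spanned eight 1:4 steps down from a 100 uM final top concentration, run in duplicate.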

[2] = ATG_CRE_CIS: Attagene CIS-FACTORIAL HepG2 Assay for human cAMP Responsive Element (CRE) binding protein 3 (AID 2282926); details: HepG2 CRE cis-reporter, Attagene multiplexed mRNA; actives raise or lower the signal
Summary of the method: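 Assay format: transient reporter transfection of HepG2, 24 h treatment, total RNA isolation with DNase I step. Reporter abundance read by fluorescence after PCR and capillary separation; DMSO-normalised gain or loss fitting.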

[3] = target: CCAAT/enhancer-binding protein beta (Homo sapiens) (UniProt P17676); experiment: ATG_C_EBP_CIS: Attagene CIS-FACTORIAL HepG2 Assay for human CCAAT/Enhancer Binding Protein (C/EBP) beta (AID 2282927); details: HepG2 Attagene cis-factorial transcription factor reporter; actives raise or lower the signal
Summary of the method: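 Following a 24 h incubation with test chemical, transfected HepG2 cells yielded RNA whose reporter transcripts were quantified by RT-PCR and fluorescent capillary electrophoresis, with DMSO serving as baseline for bidirectional fitting.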

[4] = ATG_CMV_CIS: Attagene CIS-FACTORIAL HepG2 Assay for human CMV (Internal Marker) (AID 2282928); details: HepG2 CMV promoter reporter, transcription factor profiling; actives raise or lower the signal;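 also: endpoint acts as a background internal control marker rather than a target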
Summary of the method: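 Readout: fluorescent reporter cDNA fragments separated by capillary electrophoresis after RT-PCR and HpaI cut. Cells: HepG2 carrying transfected cis-promoter reporter constructs, dosed 24 h. Endpoint serves as background internal-marker control, fit bidirectionally versus DMSO.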

[5] = ATG_DR4_LXR_CIS: Attagene CIS-FACTORIAL HepG2 Assay for human Liver X Receptor (LXR), DR4 submotif (AID 2282929); details: HepG2 Attagene DR4 cis-reporter, mRNA transcription; actives raise or lower the signal
Summary of the method: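 Cells were transfected with multiple reporter transcription units, exposed to chemicals for 24 hours, then lysed for RNA. Reporter mRNA induction was measured by RT-PCR with capillary electrophoresis detection and fitted in both directions relative to DMSO.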

[6] = target: Aryl hydrocarbon receptor (Homo sapiens) (UniProt P35869); experiment: ATG_Ahr_CIS: Attagene CIS-FACTORIAL HepG2 Assay for human Aryl Hydrocarbon Receptor (Ahr) (AID 2282930); details: HepG2 AhR cis-factorial reporter transcription; actives raise or lower the signal
Summary of the method: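 Values derive from bidirectional fitting against DMSO negative control. Underlying signal: cis-element reporter mRNA in transiently transfected HepG2, harvested 24 h post-dose and measured by RT-PCR plus capillary electrophoresis.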

[7] = ATG_AP_1_CIS: Attagene CIS-FACTORIAL HepG2 Assay for human Activator Protein 1 (AP-1) (AID 2282931); details: HepG2 Attagene cis-factorial AP-1 reporter mRNA; actives raise or lower the signal
Summary of the method: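 Endogenous transcription-factor activity in human HepG2 liver cells is read through a cis-promoter reporter transcript, sampled 24 h after dosing. Detection uses RT-PCR with capillary electrophoresis; values come from bidirectional fitting relative to DMSO.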

[8] = ATG_AP_2_CIS: Attagene CIS-FACTORIAL HepG2 Assay for human Activator Protein 2 (AP-2) (AID 2282932); details: HepG2 AP-2 cis-reporter, Attagene transcription factor profiling; actives raise or lower the signal
Summary of the method: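 Cells (HepG2) transfected with promoter-driven reporter constructs, treated 24 h. Total RNA reverse-transcribed, reporter cDNA PCR-amplified, FAM-labelled by primer extension, digested, resolved by capillary electrophoresis. Activity fitted both directions versus DMSO.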

[9] = ATG_BRE_CIS: Attagene CIS-FACTORIAL HepG2 Assay for human Bone Morphogenetic Protein (BMP) Response Element (BRE) (AID 2282933); details: HepG2 BMP response element reporter, Attagene transcription factor profiling; actives raise or lower the signal
Summary of the method: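 After a 24 h chemical treatment, transiently transfected HepG2 cells were lysed for RNA; reporter transcripts were quantified by fluorescent RT-PCR and capillary electrophoresis, normalised to DMSO.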

[10] = target: Retinoic acid receptor alpha (Homo sapiens) (UniProt P10276); experiment: ATG_DR5_RAR_CIS: Attagene CIS-FACTORIAL HepG2 Assay for human Retinoic Acid Receptor Alpha (RARE), DR5 submotif (AID 2282934); details: HepG2 Attagene cis-factorial RARE DR5 reporter, mRNA; actives raise or lower the signal
Summary of the method: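 Endpoint fitted in both directions relative to DMSO as negative control. It reflects DR5 cis-element reporter mRNA induction in transiently transfected HepG2 cells, measured 24 h after dosing through RT-PCR and fluorescent capillary electrophoresis.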

[11] = target: Transcription factor E2F1 (Homo sapiens) (UniProt Q01094); experiment: ATG_E2F_CIS: Attagene CIS-FACTORIAL HepG2 Assay for human E2F Transcription Factor 1 (AID 2282935); details: HepG2 Attagene cis-reporter, E2F reporter RNA transcripts; actives raise or lower the signal
Summary of the method: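 First, HepG2 cells were transfected with reporter transcription units. Next, they were dosed for 24 h. Then RNA was isolated, converted to cDNA, PCR-amplified, FAM-labeled, HpaI-digested and analyzed by capillary electrophoresis.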

[12] = ATG_E_Box_CIS: Attagene CIS-FACTORIAL HepG2 Assay for human Enhancer Box (E-box) (AID 2282936); details: HepG2 E-box cis-reporter transcription, actives raise or lower the signal
Summary of the method: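 Endogenous transcription factor activity was sensed in human HepG2 liver cells through transfected cis-promoter reporter units. After 24 h of dosing, total RNA was reverse-transcribed and reporter cDNA resolved by capillary electrophoresis.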

[13] = ATG_M_61_CIS: Attagene CIS-FACTORIAL HepG2 Assay for M61 Transcription Factor (Internal Marker) (AID 2282937); details: HepG2 Attagene CIS-FACTORIAL M61 internal marker reporter; actives raise or lower the signal
Summary of the method: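 Cells were transfected with reporter units under cis-regulatory promoters, treated with chemicals for 24 h, then lysed for RNA. Reporter transcripts were quantified by RT-PCR and capillary electrophoresis, and activity was fitted bidirectionally against DMSO.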

[14] = ATG_EGR_CIS: Attagene CIS-FACTORIAL HepG2 Assay for human Early Growth Response 1 (EGR1) (AID 2282938); details: HepG2 Attagene CIS-FACTORIAL EGR reporter mRNA; actives raise or lower the signal
Summary of the method: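 Endogenous TF activity in HepG2 liver cells was gauged through cis-promoter reporter constructs transiently transfected. After 24 h dosing, reporter mRNA was quantified by RT-PCR and capillary electrophoresis, and curves fitted in both directions versus DMSO.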

[15] = ATG_M_19_CIS: Attagene CIS-FACTORIAL HepG2 Assay for M19 Transcription Factor (Internal Marker) (AID 2282939); details: HepG2 Attagene CIS-FACTORIAL M19 internal marker reporter; actives raise or lower the signal
Summary of the method: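 In this multiplexed cell assay, transiently transfected HepG2 reporter units report endogenous transcription-factor activity; after 24 hours of treatment, labelled reporter cDNA fragments are quantified by capillary electrophoresis and fitted bidirectionally against DMSO.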

[16] = ATG_ERE_CIS: Attagene CIS-FACTORIAL HepG2 Assay for Estrogen Response Element (ERE) (AID 2282940); details: HepG2 ERE cis-reporter, Attagene RNA transcript; actives raise or lower the signal
Summary of the method: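 Measuring endogenous transcription factor output, the assay doses transfected HepG2 cells for 24 hours and quantifies reporter transcripts by fluorescent RT-PCR and capillary electrophoresis, with DMSO as baseline.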

[17] = ATG_Ets_CIS: Attagene CIS-FACTORIAL HepG2 Assay for human Erythroblast Transformation Specific (ETS) (AID 2282941); details: HepG2 ETS cis-reporter transcription, actives raise or lower the signal
Summary of the method: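 RT-PCR/capillary electrophoresis fluorescence read-out of reporter mRNA; HepG2 transient multi-reporter transfection; 24 h compound exposure; gain or loss of signal fitted bidirectionally relative to DMSO.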

[18] = target: Hepatocyte nuclear factor 3-beta (Homo sapiens) (UniProt Q9Y261); experiment: ATG_FoxA2_CIS: Attagene CIS-FACTORIAL HepG2 Assay for human Forkhead box A2 (FOXA2) (AID 2282942); details: HepG2 cis-reporter transcription factor activity, 24 h; actives raise or lower the signal
Summary of the method: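 Endogenous transcription factor activity was read in HepG2 cells carrying transiently transfected cis-promoter reporter units. After 24 h dosing, reporter mRNA was quantified by RT-PCR and capillary electrophoresis, and values fitted bidirectionally versus DMSO.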

[19] = ATG_FoxO_CIS: Attagene CIS-FACTORIAL HepG2 Assay for human Forkhead box O (FoxO) (AID 2282943); details: HepG2 Attagene cis-reporter, FoxO element, mRNA; actives raise or lower the signal
Summary of the method: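 Values reflect reporter mRNA induction or loss in HepG2 cells 24 h post-dosing, fitted bidirectionally with DMSO as negative control and baseline. Detection used RT-PCR and fluorescence capillary electrophoresis.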

[20] = ATG_GATA_CIS: Attagene CIS-FACTORIAL HepG2 Assay for human GATA Binding Protein (AID 2282944); details: HepG2 GATA cis-element reporter, Attagene multiplex mRNA; actives raise or lower the signal
Summary of the method: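 Measures endogenous transcription factor-driven reporter mRNA in HepG2 cells transiently carrying cis-regulated constructs. 24 h dosing; RNA via oligo(dT) reverse transcription, PCR, HpaI digestion, capillary electrophoresis; fitted relative to DMSO.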

Measured: outcome

Sequence of CCAAT/enhancer-binding protein beta (Homo sapiens) (P17676 whole entry, looked up): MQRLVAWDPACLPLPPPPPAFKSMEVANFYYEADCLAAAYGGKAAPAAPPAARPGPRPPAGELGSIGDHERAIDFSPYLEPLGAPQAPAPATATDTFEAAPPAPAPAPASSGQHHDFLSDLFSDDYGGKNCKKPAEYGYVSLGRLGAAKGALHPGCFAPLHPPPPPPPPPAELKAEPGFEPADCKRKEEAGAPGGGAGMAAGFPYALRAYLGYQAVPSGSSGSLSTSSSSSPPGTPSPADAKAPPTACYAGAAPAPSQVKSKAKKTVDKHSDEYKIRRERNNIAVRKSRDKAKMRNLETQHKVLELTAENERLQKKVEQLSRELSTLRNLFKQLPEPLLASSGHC
Sequence of Hepatocyte nuclear factor 3-beta (Homo sapiens) (Q9Y261 whole entry, looked up): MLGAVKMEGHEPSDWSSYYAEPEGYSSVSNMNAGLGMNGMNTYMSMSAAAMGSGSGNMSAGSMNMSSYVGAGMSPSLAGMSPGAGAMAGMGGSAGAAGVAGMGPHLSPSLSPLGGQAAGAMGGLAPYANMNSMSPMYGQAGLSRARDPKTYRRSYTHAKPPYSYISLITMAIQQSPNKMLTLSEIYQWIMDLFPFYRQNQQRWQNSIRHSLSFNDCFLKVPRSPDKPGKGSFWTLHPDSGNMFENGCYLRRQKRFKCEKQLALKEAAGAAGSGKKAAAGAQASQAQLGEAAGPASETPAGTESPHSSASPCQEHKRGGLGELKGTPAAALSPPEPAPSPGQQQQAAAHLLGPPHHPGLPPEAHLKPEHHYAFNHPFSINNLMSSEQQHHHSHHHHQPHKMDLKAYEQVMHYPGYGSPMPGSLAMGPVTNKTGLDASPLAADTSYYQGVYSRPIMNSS
Sequence of Retinoic acid receptor alpha (Homo sapiens) (P10276 whole entry, looked up): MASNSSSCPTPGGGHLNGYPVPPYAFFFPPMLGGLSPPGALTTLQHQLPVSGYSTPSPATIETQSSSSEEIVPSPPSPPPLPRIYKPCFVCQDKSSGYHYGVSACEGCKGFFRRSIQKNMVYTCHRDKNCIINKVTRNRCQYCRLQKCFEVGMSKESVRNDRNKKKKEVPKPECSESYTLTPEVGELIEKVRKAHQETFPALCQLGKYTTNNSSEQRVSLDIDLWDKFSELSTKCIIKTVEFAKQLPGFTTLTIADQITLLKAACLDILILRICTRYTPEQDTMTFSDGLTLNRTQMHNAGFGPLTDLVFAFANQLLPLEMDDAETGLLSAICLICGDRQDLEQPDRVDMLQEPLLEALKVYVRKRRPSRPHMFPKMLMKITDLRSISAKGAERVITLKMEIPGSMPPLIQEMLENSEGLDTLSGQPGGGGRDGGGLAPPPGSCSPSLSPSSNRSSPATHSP
Sequence of Transcription factor E2F1 (Homo sapiens) (Q01094 whole entry, looked up): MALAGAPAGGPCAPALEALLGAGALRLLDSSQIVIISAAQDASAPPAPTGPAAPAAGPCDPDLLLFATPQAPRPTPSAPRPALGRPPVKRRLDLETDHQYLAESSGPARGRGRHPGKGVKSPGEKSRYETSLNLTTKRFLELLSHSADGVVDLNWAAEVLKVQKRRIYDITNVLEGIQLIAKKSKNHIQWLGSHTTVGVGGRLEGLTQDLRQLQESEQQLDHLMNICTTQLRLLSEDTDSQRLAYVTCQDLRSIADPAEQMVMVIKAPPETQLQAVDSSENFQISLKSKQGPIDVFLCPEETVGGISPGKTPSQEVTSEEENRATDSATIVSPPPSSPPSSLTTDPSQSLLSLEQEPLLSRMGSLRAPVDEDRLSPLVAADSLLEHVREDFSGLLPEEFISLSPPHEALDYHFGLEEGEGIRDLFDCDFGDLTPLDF
Sequence of Aryl hydrocarbon receptor (Homo sapiens) (P35869 whole entry, looked up): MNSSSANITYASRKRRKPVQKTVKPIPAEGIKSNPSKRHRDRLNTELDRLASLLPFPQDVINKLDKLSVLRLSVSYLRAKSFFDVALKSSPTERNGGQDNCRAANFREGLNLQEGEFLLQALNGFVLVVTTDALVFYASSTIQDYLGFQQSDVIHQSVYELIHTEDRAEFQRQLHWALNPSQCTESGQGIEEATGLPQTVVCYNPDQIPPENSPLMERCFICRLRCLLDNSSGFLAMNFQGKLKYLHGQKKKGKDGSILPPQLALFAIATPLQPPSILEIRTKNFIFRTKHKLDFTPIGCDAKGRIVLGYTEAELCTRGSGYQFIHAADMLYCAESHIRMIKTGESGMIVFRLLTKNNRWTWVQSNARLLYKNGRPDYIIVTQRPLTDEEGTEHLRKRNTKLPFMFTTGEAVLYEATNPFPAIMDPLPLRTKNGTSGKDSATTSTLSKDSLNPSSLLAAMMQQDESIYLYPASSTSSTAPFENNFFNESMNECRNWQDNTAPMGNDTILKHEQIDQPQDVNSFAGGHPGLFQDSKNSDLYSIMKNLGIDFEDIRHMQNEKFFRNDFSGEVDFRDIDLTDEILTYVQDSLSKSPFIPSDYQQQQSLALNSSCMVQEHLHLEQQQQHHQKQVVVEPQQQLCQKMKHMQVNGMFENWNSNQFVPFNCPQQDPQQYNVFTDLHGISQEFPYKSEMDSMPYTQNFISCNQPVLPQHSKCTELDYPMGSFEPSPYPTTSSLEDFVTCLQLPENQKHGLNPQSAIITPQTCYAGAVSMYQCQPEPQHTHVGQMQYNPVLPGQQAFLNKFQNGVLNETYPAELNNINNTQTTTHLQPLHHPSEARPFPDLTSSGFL

CC/C=C\CCOC(=O)c1ccccc1
inactive: [1] | [2] | [3] | [4] | [5] | [6] | [7] | [8] | [9] | [10] | [11] | [12] | [13] | [14] | [15] | [16] | [17] | [18] | [19] | [20]

CCCCOc1ccc(N)cc1
inactive: [1] | [2] | [3] | [4] | [5] | [6] | [7] | [8] | [9] | [10] | [11] | [12] | [13] | [14] | [15] | [16] | [17] | [18] | [19] | [20]

O=C(O)C(F)(F)C(F)(F)C(F)(F)C(F)(F)F
inactive: [1] | [2] | [3] | [4] | [5] | [6] | [7] | [8] | [9] | [10] | [11] | [12] | [13] | [14] | [15] | [16] | [17] | [18] | [19] | [20]
